Measured values taken from PubChem BioAssay (NCI).
Compounds without any hit were thinned out: in the full panel of roughly 83,000, 20% have a hit.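 Cells were grown in 96-well plates and exposed to the test compound at a single concentration for 48 hours; results are reported as percent growth, with values below 10 considered active.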 Values without a mark were called inactive. Activity calls are given as the source filed them.

system: MDA-MB-468 breast; assay: NCI-60 one-dose screen, 48 h (100 = growth as untreated, 0 = no growth, -100 = all killed); settings: 10 µM unless noted

SMILES | growth
CC(=O)O[C@H](C[C@H](C(C)C)N(C)C(=O)[C@@H](NC(=O)[C@H]1CCCCN1C)C(C)C)c1cccc(C(=O)N[C@@H](Cc2ccccc2)C[C@H](C)C(=O)O)n1 | 20.9%
Clc1ccc(CO/N=C(\Cn2ccnc2)c2ccc(Cl)cc2Cl)c(Cl)c1 | -24.5% (active)
CC12CCC3C(CC=C4CC(O)CCC43C)C1C/C(=C\N1CCOCC1)C2=O (stereo unspecified) | 106%
C[C@]12CC[C@H]3[C@@H](C[C@@H]4SC(Nc5ccccc5)=N[C@@]45CC(O)CC[C@]35C)[C@@H]1CCC2O (stereo partly specified) | -1% (active)
CC[C@H](C)[C@H](NC(=O)[C@H]1CCCCN1C)C(=O)N(C)[C@H](C[C@@H](OC(C)=O)c1nc(C(=O)NC23CC(C(=O)OC)(C2)C3)cs1)C(C)C | 4.52% (active)
O=C(c1cccs1)C1NO[N+]([O-])=C1c1cccs1 (stereo unspecified) | -47.7% (active)
COC(=O)[C@@H](C)C[C@H](Cc1ccccc1)NC(=O)c1cccc([C@@H](C[C@H](C(C)C)N(C)C(=O)[C@@H](NC(=O)[C@H]2CCCCN2C)C(C)C)OC(C)=O)n1 | 10.1%
C/C(=N/OC(=O)N(C)C)c1cc(Cl)ccc1Cl | 102%
NC(=S)c1cn(C2OC(CO)C(O)C2O)c2ncnc(N)c12 (stereo unspecified) | -43.2% (active)
O=C(NCc1ccc([N+](=O)[O-])cc1)Nc1ccc(S(=O)(=O)F)cc1 | 40.4%
COC(=O)[C@@H](C)C[C@H](Cc1ccccc1)NC(=O)c1nc([C@@H](C[C@H](C(C)C)N(C)C(=O)[C@@H](NC(=O)[C@H]2C[C@H](O)CCN2C)C(C)C)OC(C)=O)sc1C(C)C | -0.0807% (active)
